Compounds with a hit are over-represented: about 6.7% of the library has one in this group of screens.
Pf Dd2 growth: P. falciparum Dd2 growth inhibitors, primary screen, SYBR Green fluorescence, single dose replicates; 72 h; hits give low values; activity change, % at 10 µM; hit rate 2.3% among 94,000; AID 1159554, 2015; in the data active = activity change below about -80%; inconclusive = no clear call, values can overlap the other calls
T cruzi growth-1: T. cruzi intracellular proliferation inhibitors, primary screen, cell-based, beta-gal Tulahuen parasites, NIH3T3 host, luminescence. hit rate 5.9% among 77,000. T. cruzi beta-gal in NIH3T3, GalScreen luminescence, 90 h. inhibition, % at 8.34 µM;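 active = mean inhibition above about 93%, with at least 55% of replicates each passing it, limit read from the data, passing the limit was not always enough; inconclusive = only one of those two conditions holds; inactive = neither condition holds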
C diff HTS: C. difficile growth inhibitors, primary screen, HTS; hit rate 0.25% among 86,000; Clostridium difficile clinical isolate growth, OD600, 24 h; hits give low values; growth activity, negative = inhibition, % at 16 µg/mL (by protocol);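 active = mean growth activity at or below -80% and every replicate also at or below -80%; inconclusive = mean at or below -80% but some replicate above -80%; inactive = mean growth activity above -80%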;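 note: 0% = DMSO wells and -100% = levofloxacin 16 µg/mL wells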
T cruzi growth-2: T. cruzi intracellular proliferation inhibitors, confirmation, cell-based, NIH3T3 host, beta-gal parasite, luminescence, cherry-pick. hit rate 72% among 5,600. shares compounds with T cruzi growth-1. T. cruzi beta-gal in NIH3T3, GalScreen luminescence, 90 h. AID 651739, 2012. inhibition, % at 8.35 µM;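 active = mean replicate inhibition above about 95% and at least 55% of replicates individually reaching it, limit read from the data; inconclusive = only one of the two criteria is met; inactive = neither criterion is met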
T cruzi growth-3: inhibitors of intracellular T. cruzi replication, confirmation, NIH3T3 host cells, beta-gal parasites, cherry-pick, set 2 | shares compounds with T cruzi growth-1 | T. cruzi beta-gal in NIH3T3, GalScreen luminescence, 90 h | inhibition, % at 2.09 µM | hit rate 21% among 5,600 | AID 651740, 2012;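 active = mean inhibition above about 95%, with at least 55% of replicates also reaching it, limit read from the data; inconclusive = meets just one of the two conditions; inactive = meets neither condition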;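 note: plate controls were neutral control median for no effect and positive control median for full effect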
3T3 cytotox: cytotoxicity in mouse NIH/3T3 fibroblasts, confirmation, cytotoxicity control for T. cruzi proliferation inhibitor project, cell-based, cherry-pick, single point. NIH/3T3 viability, CellTiter-Glo ATP luminescence, 90 h. shares compounds with T cruzi growth-1. hit rate 14% among 5,600. cytotoxicity (signal decrease), % at 8.35 µM. AID 651742, 2012;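 active = mean signal decrease across replicates above about 35% based on untreated-well scatter, with enough replicates individually passing, limit read from the data; inconclusive = no rule stated though some were filed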;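 note: 0% = median of neutral control wells and 100% = median of positive control wells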
3T3 cytotox 2: NIH/3T3 fibroblast cytotoxicity, confirmation, cytotoxicity control, cell-based, cherry-pick, single point, set 2 | shares compounds with T cruzi growth-1 | NIH/3T3 viability, CellTiter-Glo ATP luminescence, 90 h | inhibition, % at 24.9 µM | hit rate 56% among 5,600 | AID 651744, 2012;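 active = mean loss of cell viability signal at or above a set limit, and enough replicates individually reaching it; inconclusive = meets only the mean limit or only the replicate share; inactive = meets neither condition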;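 note: 0% = median of neutral control wells and 100% = median of positive control wells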
An asterisk follows results filed as active.

O=C(NC1CCCCC1)N[C@@H]1CC[C@@H](CCNS(=O)(=O)c2ccc(Cl)cc2)O[C@@H]1CO was read as Pf Dd2 growth -24, T cruzi growth-1 -17 and C diff HTS 3.
Screening C[C@@H]1CN([C@H](C)CO)C(=O)c2cc(/C=C/c3ccccc3)cnc2O[C@H]1CN(C)C(=O)Nc1ccccc1F returned Pf Dd2 growth -67, T cruzi growth-1 124*, C diff HTS -11, T cruzi growth-2 109*, T cruzi growth-3 104*, 3T3 cytotox 10 and 3T3 cytotox 2 inconclusive.
`C[C@H]1CN([C@@H](C)CO)C(=O)CCCn2nncc2CO[C@H]1CN(C)S(=O)(=O)c1cccc(F)c1` gave Pf Dd2 growth 6, T cruzi growth-1 -26 and C diff HTS 4.
COc1cccc(-c2ccc([C@@H]3[C@H](CO)N4C(=O)CN(C(=O)C5CCCC5)C[C@@H]34)cc2)c1 was read as Pf Dd2 growth -57 and C diff HTS 8.
COc1ccccc1-c1ccc2c(c1)O[C@H](CN(C)C(=O)c1ccccc1)[C@H](C)CN([C@H](C)CO)S2(=O)=O was read as Pf Dd2 growth -35, T cruzi growth-1 10 and C diff HTS -2.
C[C@H](CO)N1C[C@H](C)[C@@H](CN(C)CC2CCCCC2)Oc2ccc(NC(=O)NC3CCCCC3)cc2C1=O was read as Pf Dd2 growth 18 and C diff HTS 4.
For C[C@@H]1CN([C@@H](C)CO)C(=O)c2cccc(NS(=O)(=O)c3cn(C)cn3)c2O[C@@H]1CN(C)CC1CCCCC1 the results were Pf Dd2 growth 6, T cruzi growth-1 0 and C diff HTS 1.
For COc1ccc(NC(=O)Nc2ccc3c(c2)C(=O)N([C@H](C)CO)C[C@@H](C)[C@@H](CN(C)Cc2ccc(C(F)(F)F)cc2)OCCCC[C@H](C)O3)cc1 the results were Pf Dd2 growth -70, T cruzi growth-1 100*, C diff HTS 6, T cruzi growth-2 85, T cruzi growth-3 108*, 3T3 cytotox 18 and 3T3 cytotox 2 -4.
`CC(C)CC#Cc1ccc2c(c1)O[C@@H](CN(C)C(=O)Cc1ccncc1)[C@H](C)CN([C@H](C)CO)S2(=O)=O` gave Pf Dd2 growth -74, T cruzi growth-1 73 and C diff HTS 6.
`C[C@@H]1CN([C@H](C)CO)S(=O)(=O)c2ccc(-c3ccncc3)cc2O[C@H]1CN(C)C(=O)CC1CC1` gave Pf Dd2 growth 10, T cruzi growth-1 77 and C diff HTS 4.
Screening CO[C@H]1CN(C)C(=O)c2ccc(NC(=O)c3ccno3)cc2OC[C@@H](C)NC[C@@H]1C returned Pf Dd2 growth 49 and T cruzi growth-1 43.
`COc1ccc(C#Cc2cnc3c(c2)C(=O)N([C@@H](C)CO)C[C@H](C)[C@@H](CN(C)C(=O)c2ccccc2F)O3)cc1` gave Pf Dd2 growth -72, T cruzi growth-1 113*, C diff HTS 13, T cruzi growth-2 98*, T cruzi growth-3 47, 3T3 cytotox -25 and 3T3 cytotox 2 -5.
O=C(C[C@H]1C=C[C@H](NC(=O)C2CC2)[C@@H](CO)O1)NCc1ccccc1Cl was read as Pf Dd2 growth 16 and T cruzi growth-1 14.
`C[C@@H]1CN([C@@H](C)CO)S(=O)(=O)c2ccc(Br)cc2O[C@@H]1CN(C)Cc1ccncc1` gave Pf Dd2 growth 10, T cruzi growth-1 7 and C diff HTS 1.
CO[C@@H]1CN(C)C(=O)c2ccc(NS(C)(=O)=O)cc2OC[C@H](C)N(Cc2cncnc2)C[C@@H]1C was read as Pf Dd2 growth 23 and T cruzi growth-1 -32.
For CNC[C@@H]1OCCCC[C@H](C)Oc2ccc(NC(=O)Nc3c(C)noc3C)cc2C(=O)N([C@H](C)CO)C[C@@H]1C the results were Pf Dd2 growth 43, T cruzi growth-1 -10 and C diff HTS -2.
`CC(C)CC#Cc1ccc2c(c1)O[C@H](CN(C)C(=O)c1ccccc1)[C@@H](C)CN([C@@H](C)CO)S2(=O)=O` gave Pf Dd2 growth -59, T cruzi growth-1 122*, C diff HTS 7, T cruzi growth-2 102*, T cruzi growth-3 93, 3T3 cytotox 34 and 3T3 cytotox 2 105*.
For CN1c2ccc(-c3ccccc3)cc2[C@@H]2[C@@H](CCN2C(=O)Cc2ccccn2)[C@@H]1CO the results were Pf Dd2 growth -32, T cruzi growth-1 99*, C diff HTS -11, T cruzi growth-2 105*, T cruzi growth-3 58, 3T3 cytotox -8 and 3T3 cytotox 2 -6.
`CC(C)NC(=O)Nc1ccc2c(c1)C(=O)N([C@@H](C)CO)C[C@@H](C)[C@@H](CN(C)S(=O)(=O)c1ccc(Cl)cc1)OCCCC[C@@H](C)O2` gave Pf Dd2 growth -70, T cruzi growth-1 108*, C diff HTS 2, T cruzi growth-2 101*, T cruzi growth-3 41, 3T3 cytotox -13 and 3T3 cytotox 2 0.
Screening C[C@@H]1CN([C@@H](C)CO)C(=O)CCCn2cc(nn2)CO[C@@H]1CN(C)C(=O)NC1CCCC1 returned Pf Dd2 growth -12 and T cruzi growth-1 -9.
`O=C(N[C@@H]1CC[C@H](CCNC(=O)C2CCOCC2)O[C@H]1CO)c1ccncc1` gave Pf Dd2 growth 6 and T cruzi growth-1 10.
For C[C@H]1CN([C@@H](C)CO)S(=O)(=O)c2ccc(-c3ccccc3)cc2O[C@H]1CN(C)Cc1cccc(F)c1 the results were Pf Dd2 growth -43, T cruzi growth-1 119*, C diff HTS 15, T cruzi growth-2 94, T cruzi growth-3 102*, 3T3 cytotox 25 and 3T3 cytotox 2 107*.
For C[C@H](CO)N1C[C@H](C)[C@@H](CN(C)S(=O)(=O)c2cn(C)cn2)Oc2ccc(NS(=O)(=O)c3ccc(Cl)cc3)cc2CC1=O the results were Pf Dd2 growth -16, T cruzi growth-1 -4 and C diff HTS 0.

Screens (PubChem BioAssay)
